Assay [1] concerns the target human Norepinephrine Transporter (NET), SLC6A2 (gene 6530) (UniProt P23975). Kind of assay: NVS_TR_hNET: NovaScreen (NVS) Transporter Assay for human Norepinephrine Transporter (NET) (AID 2283377).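 Further: cell-free membrane protein extracted from CHO cells expressing human NET.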 In outline:
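Radioligand binding to human NET in cell-free CHO-derived protein preparations, read by filter-based scintillation counting 1 hour after dosing. Loss of signal versus DMSO baseline indicated displacement; primary screening in duplicate at 25 uM, actives then titrated.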

For assay [2], the target named is Estrogen receptor (Homo sapiens) (UniProt P03372). Description: OT_ERa_GFPERaERE_0120: Odyssey Thera (OT) 2-hour HeLa Transcription Induction Assay for Estrogen Receptor (AID 2283382). The method in brief:
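HeLa, 384-well, 2 h chemical exposure; GFP reporter induction (ERE), fluorescence microscopy; high content image analysis; positive fitting direction vs DMSO.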

The target in assay [3] is Peroxisome proliferator-activated receptor gamma (Homo sapiens) (UniProt P37231). Description: OT_PPARg_PPARgSRC1_0480: Odyssey Thera (OT) 8-hour Protein-Complementation Assay for Peroxisome Proliferator-activated Receptor Gamma / SRC-1 Co-activator (AID 2283387).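 Further: nuclear to cytoplasmic split Venus YFP fluorescence ratio reporting PPARg SRC-1 interaction.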 In outline:
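Protein-fragment complementation of split Venus YFP reports PPARg/SRC-1 interaction in HEK293T (transfected 48 h before treatment), exposed 8 h. Readout: N/C fluorescence ratio at 488 nm from imaging, Draq5 for segmentation, positive fit relative to DMSO.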

Assay [4] shares this target. Kind of assay: OT_PPARg_PPARgSRC1_1440: Odyssey Thera (OT) 24-hour Protein-Complementation Assay for Peroxisome Proliferator-activated Receptor Gamma/ SRC-1 Co-activator (AID 2283388).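 Further: nuclear to cytoplasmic ratio of reconstituted Venus YFP fluorescence in fixed imaged cells.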 The method in brief: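 Readout is the 488 nm N/C fluorescence ratio from fixed, Draq5-stained HEK293T cells after 24 h compound exposure. Cells carried transiently transfected PPARg and SRC-1 fused to Venus fragments, transfected 48 h before treatment.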

Assay [5] concerns the target human Dopamine Transporter (DAT), SLC6A3 (gene 6531) (UniProt Q01959). Description: NVS_TR_hDAT: NovaScreen (NVS) Transporter Assay for human Dopamine Transporter (DAT) (AID 2283374).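 Further: activity means loss of bound radioligand signal relative to DMSO.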 In outline: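 Cell-free radioligand binding to extracted human DAT protein, read 1 h after dosing by filter-based scintillation counting. Loss of specific binding scored against DMSO baseline; primary screen in duplicate at 25 uM, actives then run in concentration series.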

The target of assay [6] is Retinoic acid receptor RXR-alpha (Homo sapiens) (UniProt P19793). Kind of assay: OT_NURR1_NURR1RXRa_1440: Odyssey Thera (OT) 24-hour HEK293T Protein Complementation Assay for Nurr1/retinoid X receptor (RXR) (AID 2283386). The method in brief: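 Interaction of Nurr1 with RXRα brings fused reporter fragments together in human HEK293T cells, restoring a functional reporter. Fluorescence intensity is measured 24 h after chemical treatment, and values are analysed in the positive direction against DMSO.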

Assay [7] has as its target rat Serotonin Transporter (SERT), Slc6a4 (gene 25553) (UniProt P31652). Kind of assay: NVS_TR_rSERT: NovaScreen (NVS) Transporter Assay for rat Serotonin Transporter (SERT) (AID 2283375). In outline:
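Radioligand binding with competitive displacement on rat forebrain membrane preparations, counted by filtration and scintillation after 1 h. Primary single-point duplicates at 25 uM; active chemicals followed up in concentration-response. DMSO served as baseline.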

Assay [8] deals with Agonist Androgen Response Element (ARE), AR (gene 367) (UniProt P10275). Kind of assay: OT_AR_ARELUC_AG_1440: Odyssey Thera (OT) 24-hour CHO-K1 Luciferase Assay for Agonist Androgen Response Element (ARE) (AID 2283379). In outline: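 Seed CHO-K1 cells; dose compounds for 24 h; add D-luciferin plus ATP in PBS; read luminescence. Signal increase relative to vehicle defines agonist activity, with at least 3 replicate wells per sample.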

Assay [9] deals with Bile acid receptor (Homo sapiens) (UniProt Q96RI1). Description: OT_FXR_FXRSRC1_0480: Odyssey Thera (OT) 8-hour HEK293T Protein-Complementation Assay for Farnesoid X receptor/SRC-1 Co-activator (AID 2283383). The method in brief:
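Human kidney HEK293T cells carried FXR/SRC-1 fragment-complementation constructs. Compounds were added and incubated 8 h. Reporter reassembly upon receptor–co-activator interaction was then quantified by fluorescence, with curves fitted in the positive direction relative to DMSO.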

The target is the same in assay [10]. Description: OT_FXR_FXRSRC1_1440: Odyssey Thera (OT) 24-hour HEK293T Protein-Complementation Assay for Farnesoid X receptor/SRC-1 Co-activator (AID 2283384). The method in brief: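 Compounds are applied to human kidney HEK293T cells expressing bait and prey fused to reporter protein fragments; after 24 h, reconstituted reporter fluorescence is measured. Activity is fitted as signal gain over DMSO.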

The nature of assay [11]: CEETOX_H295R_OHPREG: CeeTox H295R High-throughput Steroidogenesis Assay for OH-Pregnenolone (OHPREG) (AID 2283434; active means hit-call score of the fitted dose curve at least 0.9, where 1 is the maximum; inactive means score below 0.9). To be noted: actives raise or lower the signal. The method in brief:
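Human adrenal H295R cells were prestimulated 48 h with 10 uM forskolin, then exposed 48 h to chemical in 0.1% DMSO. Medium 17alpha-hydroxypregnenolone was quantified by HPLC-MS/MS after MTBE extraction; bidirectional fitting versus DMSO baseline.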

Assay [12] is described as follows: CEETOX_H295R_OHPROG: CeeTox H295R High-throughput Steroidogenesis Assay for OH-Progesterone (OHPROG) (AID 2283435; active means hit-call score of the fitted dose curve at least 0.9, where 1 is the maximum; inactive means score below 0.9;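 on AC50: 17alpha-hydroxyprogesterone secreted into medium measured by HPLC-MS/MS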). To be noted: actives raise or lower the signal. The method in brief:
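H295R, 10 uM forskolin prestim 48 h; cmpd in 0.1% DMSO 48 h; medium MTBE-extracted, HPLC-MS/MS for OH-progesterone; 7-pt std curve; bidirectional fit vs DMSO; MTT viability, chemicals diluted until viability >/=70%.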

The nature of assay [13]: CEETOX_H295R_ANDR: CeeTox H295R High-throughput Steroidogenesis Assay for Androstenedione (ANDR) (AID 2283436; active means hit-call score of the fitted dose curve at least 0.9, where 1 is the maximum; inactive means score below 0.9). To be noted: actives raise or lower the signal. The method in brief:
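H295R human adrenal cells (passages ≤10) were exposed to test chemicals for 48 h; androstenedione in medium was MTBE-extracted and quantified by HPLC-MS/MS against a 7-point standard curve. Bidirectional fitting used DMSO as baseline.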

The nature of assay [14]: CEETOX_H295R_11DCORT: CeeTox H295R High-throughput Steroidogenesis Assay for 11-Deoxycortisol (11DCORT) (AID 2283432; active means hit-call score of the fitted dose curve at least 0.9, where 1 is the maximum; inactive means score below 0.9;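 further: 11-deoxycortisol secreted into the medium measured by LC-MS/MS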). Conditions: actives raise or lower the signal. The method in brief: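 Human adrenal H295R cells were prestimulated with 10 uM forskolin for 48 h, then exposed to test chemical (0.1% DMSO final) for 48 h. Medium 11-deoxycortisol was quantified by MTBE extraction and HPLC-MS/MS; bidirectional fitting relative to DMSO.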

The nature of assay [15]: CEETOX_H295R_CORTISOL: CeeTox H295R High-throughput Steroidogenesis Assay for Cortisol (AID 2283438; active means hit-call score of the fitted dose curve at least 0.9, where 1 is the maximum; inactive means score below 0.9;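 further: cortisol secreted into medium quantified by LC-MS/MS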). Conditions: actives raise or lower the signal. In outline: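 Forskolin 10 uM 48 h prestim → test cmpd in DMSO (0.1% final) 48 h → medium MTBE-extracted → LC-MS/MS cortisol vs 7-pt std curve. Gain/loss of signal fitted vs DMSO. MTT viability in same wells.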
Assay [16] has as its target Retinoic acid receptor RXR-alpha (Homo sapiens) (UniProt P19793). Description: OT_NURR1_NURR1RXRa_0480: Odyssey Thera (OT) 8-hour HEK293T Protein Complementation Assay for Nurr1/retinoid X receptor (RXR) (AID 2283385). The method in brief: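 8 h compound exposure, HEK293T; Nurr1/RXRα fragment complementation; fluorescence intensity; positive fitting direction vs DMSO baseline.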

Assay [17] has as its target Estrogen receptor beta (Homo sapiens) (UniProt Q92731). Description: OT_ER_ERbERb_1440: Odyssey Thera (OT) 24-hour HEK293T Protein-Complementation Assay for Estrogen Receptor-beta/-beta Homodimer (AID 2283380).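 Further: fluorescence gain from ER beta LBD homodimer complementation read by laser scanning cytometry; scored as signal increase over DMSO baseline for both agonists and antagonists.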 In outline: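 HEK293T cells stably expressing human ER-beta LBD (aa 310-547) PCA homodimer pair, dosed 24 h; formaldehyde-fixed, Draq5-stained. Readout: increase in nuclear (agonist) or nuclear plus cytoplasmic (antagonist) fluorescence intensity versus DMSO, gain-of-signal fitting.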

For assay [18], the target named is human Serotonin Transporter (SERT), SLC6A4 (gene 6532) (UniProt P31645). Description: NVS_TR_hSERT: NovaScreen (NVS) Transporter Assay for human Serotonin Transporter (SERT) (AID 2283372). In outline: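 Radioligand binding to native SERT in human platelet membranes, read by filter-based scintillation counting 1 h after dosing. Primary screen in duplicate at 25 uM; actives followed up in concentration series; loss of signal versus DMSO baseline.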

Assay [19] has as its system rat Norepinephrine Transporter (NET), gene 83511. Kind of assay: NVS_TR_rNET: NovaScreen (NVS) Transporter Assay for rat Norepinephrine Transporter (NET) (AID 2283373). In outline: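 Rat forebrain membranes; radioligand binding measured by filter-based scintillation counting 1 hour after dosing. Loss of specific binding versus DMSO baseline scored; primary screen in duplicate at 25 uM, actives followed up in concentration series.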

SMILES strings stand for the structures. Where “and” joins values, the source holds several entries; their conditions need not be identical. Equal values may be shown once. Results filed as inconclusive are left out. Calls of active or inactive are those of the source. How the source made its calls, unless noted: active means hit-call score of the fitted dose curve at least 0.9, where 1 is the maximum; inconclusive means response in the unintended direction; inactive means score below 0.9.

Sequence of human Norepinephrine Transporter (NET), SLC6A2 (gene 6530) (P23975 whole entry, looked up): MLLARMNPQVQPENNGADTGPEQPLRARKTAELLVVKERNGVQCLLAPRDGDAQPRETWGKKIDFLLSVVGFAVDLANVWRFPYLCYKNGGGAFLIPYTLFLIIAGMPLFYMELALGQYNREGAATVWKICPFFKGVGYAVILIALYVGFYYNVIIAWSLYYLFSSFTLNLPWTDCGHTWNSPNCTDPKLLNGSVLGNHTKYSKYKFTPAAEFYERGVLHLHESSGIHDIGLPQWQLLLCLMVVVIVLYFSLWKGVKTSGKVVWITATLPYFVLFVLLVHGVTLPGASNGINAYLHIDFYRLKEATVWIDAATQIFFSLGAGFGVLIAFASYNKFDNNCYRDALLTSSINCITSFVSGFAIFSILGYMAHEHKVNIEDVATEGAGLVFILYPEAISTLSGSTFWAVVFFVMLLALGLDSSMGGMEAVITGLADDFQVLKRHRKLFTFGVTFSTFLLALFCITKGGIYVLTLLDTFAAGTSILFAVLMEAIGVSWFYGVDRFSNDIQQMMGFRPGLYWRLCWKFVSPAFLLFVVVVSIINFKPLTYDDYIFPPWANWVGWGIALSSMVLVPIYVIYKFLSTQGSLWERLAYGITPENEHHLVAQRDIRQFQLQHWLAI
Sequence of Peroxisome proliferator-activated receptor gamma (Homo sapiens) (P37231 whole entry, looked up, the tested form may be a part): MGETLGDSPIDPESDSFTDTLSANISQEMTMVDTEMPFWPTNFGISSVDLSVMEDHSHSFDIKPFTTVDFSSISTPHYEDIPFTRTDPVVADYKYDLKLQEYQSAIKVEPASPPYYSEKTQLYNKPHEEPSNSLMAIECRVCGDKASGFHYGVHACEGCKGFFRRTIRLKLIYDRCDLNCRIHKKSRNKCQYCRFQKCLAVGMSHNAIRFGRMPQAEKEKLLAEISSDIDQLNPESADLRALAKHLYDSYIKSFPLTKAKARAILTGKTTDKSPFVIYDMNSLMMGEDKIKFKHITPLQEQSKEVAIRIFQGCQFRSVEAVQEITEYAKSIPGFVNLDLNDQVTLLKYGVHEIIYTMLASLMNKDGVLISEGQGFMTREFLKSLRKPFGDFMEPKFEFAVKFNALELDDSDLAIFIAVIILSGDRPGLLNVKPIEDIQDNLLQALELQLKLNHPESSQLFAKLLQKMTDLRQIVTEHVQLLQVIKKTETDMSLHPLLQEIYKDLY
Sequence of human Dopamine Transporter (DAT), SLC6A3 (gene 6531) (Q01959 whole entry, looked up): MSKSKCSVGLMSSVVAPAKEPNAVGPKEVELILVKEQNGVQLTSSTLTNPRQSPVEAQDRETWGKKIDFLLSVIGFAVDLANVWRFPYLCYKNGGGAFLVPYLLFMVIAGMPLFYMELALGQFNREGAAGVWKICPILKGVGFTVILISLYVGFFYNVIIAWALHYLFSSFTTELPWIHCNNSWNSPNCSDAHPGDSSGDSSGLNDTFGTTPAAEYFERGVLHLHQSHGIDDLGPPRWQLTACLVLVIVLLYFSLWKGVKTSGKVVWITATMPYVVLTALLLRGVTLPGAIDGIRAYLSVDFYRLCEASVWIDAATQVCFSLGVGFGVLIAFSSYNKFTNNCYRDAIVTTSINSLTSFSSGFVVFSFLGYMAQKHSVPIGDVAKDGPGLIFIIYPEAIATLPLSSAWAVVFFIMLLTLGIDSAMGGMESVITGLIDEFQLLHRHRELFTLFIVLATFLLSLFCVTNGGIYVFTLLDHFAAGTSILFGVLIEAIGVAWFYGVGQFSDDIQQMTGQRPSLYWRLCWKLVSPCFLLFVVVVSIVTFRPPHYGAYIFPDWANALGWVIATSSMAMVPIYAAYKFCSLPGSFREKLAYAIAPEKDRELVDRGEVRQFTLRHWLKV
Sequence of Retinoic acid receptor RXR-alpha (Homo sapiens) (P19793 whole entry, looked up, the tested form may be a part): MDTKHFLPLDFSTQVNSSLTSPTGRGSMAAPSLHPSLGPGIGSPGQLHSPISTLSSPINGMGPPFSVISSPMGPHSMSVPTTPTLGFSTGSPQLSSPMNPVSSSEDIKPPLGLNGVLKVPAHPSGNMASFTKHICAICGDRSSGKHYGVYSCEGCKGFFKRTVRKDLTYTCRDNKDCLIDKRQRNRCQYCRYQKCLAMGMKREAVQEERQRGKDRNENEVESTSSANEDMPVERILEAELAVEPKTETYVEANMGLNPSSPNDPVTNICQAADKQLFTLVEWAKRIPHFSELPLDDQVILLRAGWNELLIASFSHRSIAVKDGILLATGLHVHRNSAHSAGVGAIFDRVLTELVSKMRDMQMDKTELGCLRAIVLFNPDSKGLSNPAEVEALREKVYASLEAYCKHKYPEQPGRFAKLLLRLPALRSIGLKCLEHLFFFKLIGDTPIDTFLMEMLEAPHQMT
Sequence of Estrogen receptor (Homo sapiens) (P03372 whole entry, looked up): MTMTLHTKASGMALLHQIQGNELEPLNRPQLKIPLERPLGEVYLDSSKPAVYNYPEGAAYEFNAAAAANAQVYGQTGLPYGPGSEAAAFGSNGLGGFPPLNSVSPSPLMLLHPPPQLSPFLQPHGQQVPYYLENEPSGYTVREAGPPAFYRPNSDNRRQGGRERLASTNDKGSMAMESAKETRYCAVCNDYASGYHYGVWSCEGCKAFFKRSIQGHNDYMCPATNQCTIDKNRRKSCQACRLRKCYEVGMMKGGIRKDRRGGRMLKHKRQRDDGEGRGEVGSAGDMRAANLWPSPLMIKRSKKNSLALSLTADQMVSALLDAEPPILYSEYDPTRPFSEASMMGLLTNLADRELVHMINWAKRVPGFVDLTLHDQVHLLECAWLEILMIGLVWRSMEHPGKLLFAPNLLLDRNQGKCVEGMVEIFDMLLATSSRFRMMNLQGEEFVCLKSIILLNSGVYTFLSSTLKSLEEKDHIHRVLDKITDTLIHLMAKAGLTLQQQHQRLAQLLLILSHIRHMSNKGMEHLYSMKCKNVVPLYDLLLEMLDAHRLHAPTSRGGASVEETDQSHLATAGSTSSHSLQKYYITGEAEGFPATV
Sequence of rat Serotonin Transporter (SERT), Slc6a4 (gene 25553) (P31652 whole entry, looked up): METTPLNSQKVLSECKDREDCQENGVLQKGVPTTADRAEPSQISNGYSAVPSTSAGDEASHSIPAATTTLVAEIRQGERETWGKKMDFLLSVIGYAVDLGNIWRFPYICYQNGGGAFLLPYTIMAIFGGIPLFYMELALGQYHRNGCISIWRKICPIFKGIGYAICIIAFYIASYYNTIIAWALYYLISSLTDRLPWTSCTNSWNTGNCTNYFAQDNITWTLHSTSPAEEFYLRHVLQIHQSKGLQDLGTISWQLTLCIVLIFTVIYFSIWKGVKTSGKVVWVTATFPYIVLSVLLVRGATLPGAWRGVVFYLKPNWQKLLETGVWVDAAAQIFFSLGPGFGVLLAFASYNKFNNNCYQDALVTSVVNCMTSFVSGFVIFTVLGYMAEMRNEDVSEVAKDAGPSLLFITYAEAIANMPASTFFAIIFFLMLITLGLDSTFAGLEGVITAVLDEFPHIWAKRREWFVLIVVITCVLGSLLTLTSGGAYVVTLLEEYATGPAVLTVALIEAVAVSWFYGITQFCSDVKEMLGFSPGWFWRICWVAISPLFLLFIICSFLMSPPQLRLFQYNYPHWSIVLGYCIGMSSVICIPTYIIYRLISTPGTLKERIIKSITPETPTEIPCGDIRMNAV
Sequence of Bile acid receptor (Homo sapiens) (Q96RI1 whole entry, looked up, the tested form may be a part): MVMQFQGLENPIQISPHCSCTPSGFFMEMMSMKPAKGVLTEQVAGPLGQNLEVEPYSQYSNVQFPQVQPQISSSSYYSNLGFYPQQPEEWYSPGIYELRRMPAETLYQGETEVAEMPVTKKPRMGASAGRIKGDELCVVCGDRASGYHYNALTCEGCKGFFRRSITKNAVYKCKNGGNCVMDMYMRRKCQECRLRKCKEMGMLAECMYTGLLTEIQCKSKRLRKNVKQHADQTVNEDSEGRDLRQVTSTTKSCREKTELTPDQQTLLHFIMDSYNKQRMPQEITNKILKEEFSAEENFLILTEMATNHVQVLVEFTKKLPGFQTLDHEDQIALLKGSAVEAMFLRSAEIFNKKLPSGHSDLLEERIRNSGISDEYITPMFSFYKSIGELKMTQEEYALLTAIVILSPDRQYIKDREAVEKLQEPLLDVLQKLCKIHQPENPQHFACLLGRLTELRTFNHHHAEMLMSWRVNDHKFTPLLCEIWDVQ
Sequence of human Serotonin Transporter (SERT), SLC6A4 (gene 6532) (P31645 whole entry, looked up): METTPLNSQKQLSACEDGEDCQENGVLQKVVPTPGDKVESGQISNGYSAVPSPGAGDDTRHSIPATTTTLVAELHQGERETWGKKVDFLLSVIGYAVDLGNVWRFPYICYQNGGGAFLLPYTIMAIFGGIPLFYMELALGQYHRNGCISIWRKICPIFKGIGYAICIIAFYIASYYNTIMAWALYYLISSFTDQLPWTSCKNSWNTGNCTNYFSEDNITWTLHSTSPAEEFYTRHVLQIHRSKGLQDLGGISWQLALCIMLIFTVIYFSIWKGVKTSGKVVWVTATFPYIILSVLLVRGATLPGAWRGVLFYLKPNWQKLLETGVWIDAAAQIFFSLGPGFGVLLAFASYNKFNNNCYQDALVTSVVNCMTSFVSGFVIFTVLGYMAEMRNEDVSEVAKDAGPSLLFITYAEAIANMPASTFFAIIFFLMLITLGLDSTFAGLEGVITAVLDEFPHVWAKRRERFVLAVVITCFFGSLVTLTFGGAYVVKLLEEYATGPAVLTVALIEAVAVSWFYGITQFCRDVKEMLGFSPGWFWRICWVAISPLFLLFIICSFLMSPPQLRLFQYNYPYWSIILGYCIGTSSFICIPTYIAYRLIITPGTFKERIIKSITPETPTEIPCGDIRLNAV

Regarding `COc1ccc2sc(C(=O)Nc3nnn[nH]3)c(OC(C)C)c2c1`, the outcome in [1], in [2], in [3] and in assay [4] was inactive.

With `CC/C(=C\C(=N/O)C(N)=O)C(C)[N+](=O)[O-]` (configuration not stated), the compound was called inactive in [5], in assay [2], in [6], in assay [3] and in [4].

By AC50 is commonly meant the concentration at which the activity in the assay is half-maximal. Take `CNS(=O)(=O)c1cc(C(=O)N2CCC(CCN3C4CCC3CC(n3c(C)nc5ccccc53)C4)(c3cccc(F)c3)CC2)c(Cl)cc1F` (configuration not stated): the AC50 in assay [5] was 8.74 µM (active); in assay [7] it was 8.93 µM (active); in assay [1], 2.25 µM (active); in assay [9] it was 12.6 µM (active); in assay [10] it was 17.6 µM (active); in [6] it was 28.4 µM (active) and 12.1 µM (active). Besides, the values for the AC50 in [12] and in assay [13] were 2.65 µM (active) and 3.6 µM (active), respectively. Moreover, the compound was called inactive in assay [8], in [3], in assay [4] and in assay [11].

On to `Cn1c(=O)cc(Oc2ccc(F)cc2F)c2cnc(NCC(C)(C)O)nc21`, for which the AC50 in [1] is 4.35 µM (active); in assay [14], 8.38 µM (active). Further, the compound was called inactive in assay [2], in [9], in assay [10], in [6], in [3] and in [4]. The call in assay [11], in assay [12] and in assay [15] was inactive.

Regarding `CCC(C)(C)C(=O)O[C@H]1C[C@@H](C)C=C2C=C[C@H](C)[C@H](CC[C@@H]3C[C@@H](O)CC(=O)O3)[C@H]21`, the concentration at half-maximal activity (AC50) in [5] is 25 µM (active); in [14], 0.338 µM (active); in [12], 0.809 µM (active). Also, the outcome in [1], in [2], in assay [16], in assay [6], in [3] and in assay [4] was inactive. For the same compound, the call in assay [11] and in assay [15] was inactive.

As to `CNCc1ccc(NC(=O)c2c[nH]c3c2C(=O)CCC3)cc1`, the figures for the AC50 in [5] and in [7] were 13.8 µM (active) and 25 µM (active), respectively. Also, the result in assay [17], in assay [6], in assay [3] and in [4] was inactive.

As to `CC(=O)OCCC(C)C`, the compound was classed as inactive in [5], in assay [1], in assay [17], in assay [16], in assay [6] and in assay [3]. Besides, the result in assay [4] was inactive.

For `COCCOc1cc2cc(C(=O)NC3CCN(C(C)C)CC3)n(CC(=O)Nc3ccc(Cl)cn3)c2cn1`, the AC50 in [18] is 15.4 µM (active); in [1], 5.89 µM (active). The compound was called inactive in assay [6].

On to `CCOC(=O)c1ccc(C2CCC(NC[C@H](O)COc3ccc(O)c(NS(C)(=O)=O)c3)CC2)cc1` (some centres not stated), for which the AC50 in assay [18] was 14.9 µM (active); in [19] it was 7.29 µM (active); in assay [5], 0.321 µM (active); in assay [7], 1.71 µM (active); in assay [1], 1.01 µM (active); in assay [10] it was 28.8 µM (active). The concentration at half-maximal activity (AC50) in [6] is 10.4 µM (active); in assay [14], 2.78 µM (active); in assay [11], 2.95 µM (active); in [12] it was 5.6 µM (active). Further, the result in assay [3], in assay [4] and in assay [15] was inactive.

Values taken from PubChem BioAssay (EPA / NIEHS).
